Measurements: PubChem BioAssay (Tox21)
Where “and” joins values, the source holds several entries; their conditions need not be identical. Identical values can stand only once. A structure can be active in one record and inactive in another. Calls of active or inactive are those of the source. Unless noted, calls follow the shape of the dose curve; as a rule, active = well fitted curve in the direction sought with a large enough effect in the repeat runs; inconclusive = weak or mixed curves; inactive = no such curve, though single readings can be large; an effect the other way counts as inactive or inconclusive.

Columns and labels:
[1] = qHTS assay to identify small molecule antagonists of the thyroid receptor (TR) signaling pathway - cell viability counter screen (AID 743064); conditions: GH3.TRE-Luc viability, CellTiter-Fluor, 24 h; series mostly up to 70.3 µM; also: nearly all actives have a fitted effect of over 50% in size; also: potency is read from the fitted curve at half-maximal effect
In short: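 In rat pituitary GH3.TRE-Luc reporter cells co-exposed to compound and 1 nM T3 for 23.5 h, cytotoxicity was assessed with CellTiter-Fluor in the same wells, read by fluorescence.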

[2] = qHTS assay to identify small molecule antagonists of the thyroid receptor (TR) signaling pathway (AID 743065); conditions: GH3.TRE-Luc, T3-stimulated luciferase inhibition, 23.5 h; series mostly up to 70.3 µM; also: nearly all actives have a fitted effect of over 55% in size; also: potency is read from the fitted curve at half-maximal effect
In short: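 GH3.TRE-Luc rat pituitary cells carrying two TR response elements driving luciferase were plated for 4 h, given compound plus 1 nM T3 (final), and incubated 23.5 h at 37 C. ONE-Glo luminescence measured reporter inhibition; CellTiter-Fluor fluorescence tracked cytotoxicity.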

[3] = test system: thyroid hormone receptor (rat, GH3 cells); assay: qHTS assay to identify small molecule agonists of the thyroid receptor (TR) signaling pathway (AID 743066; calls by dose curve); conditions: GH3.TRE-Luc cells, TR agonist luciferase, 24 h; series mostly up to 83.9 µM
[4] = target: Estrogen receptor (Homo sapiens) (UniProt P03372); assay: qHTS assay to identify small molecule antagonists of the estrogen receptor alpha (ER-alpha) signaling pathway (AID 743069; active = well fitted curve in the direction sought with a large enough effect in the signal ratio in the repeat runs, not every such curve was filed as active; inconclusive = weak or mixed curves, or effect the other way; inactive = no such curve, though single readings can be large or run the other way; the % refers to the signal ratio); conditions: HEK293 ER-alpha-UAS-bla, beta-lactamase ratio, antagonist mode; series mostly up to 69.4 µM
Sequence of Estrogen receptor (Homo sapiens) (P03372 whole entry, looked up): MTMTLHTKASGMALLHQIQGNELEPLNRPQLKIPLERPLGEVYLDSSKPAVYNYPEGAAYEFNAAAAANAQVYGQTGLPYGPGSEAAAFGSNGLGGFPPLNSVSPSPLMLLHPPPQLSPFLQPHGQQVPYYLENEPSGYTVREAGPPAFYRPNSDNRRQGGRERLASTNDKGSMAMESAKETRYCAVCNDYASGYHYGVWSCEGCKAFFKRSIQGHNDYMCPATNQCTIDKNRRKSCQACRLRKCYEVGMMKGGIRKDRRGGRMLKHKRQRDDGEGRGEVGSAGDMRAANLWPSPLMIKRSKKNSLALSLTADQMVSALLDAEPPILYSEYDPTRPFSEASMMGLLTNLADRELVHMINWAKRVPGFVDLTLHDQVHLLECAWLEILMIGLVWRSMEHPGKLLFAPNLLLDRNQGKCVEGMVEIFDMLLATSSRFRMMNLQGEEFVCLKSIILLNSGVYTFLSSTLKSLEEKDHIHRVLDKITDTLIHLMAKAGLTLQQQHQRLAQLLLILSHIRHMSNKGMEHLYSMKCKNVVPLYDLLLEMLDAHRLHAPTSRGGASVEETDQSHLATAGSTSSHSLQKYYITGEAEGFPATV
In short: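 A 17beta-estradiol challenge was applied right after compound transfer to ER-alpha-UAS-bla HEK293 cells previously kept in charcoal-stripped serum. Plates stood 18 hr at 37C and 5% CO2; fluorescence was read following 2 hr FRET substrate loading at room temperature.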

[5] = target: Estrogen receptor (Homo sapiens) (UniProt P03372); assay: qHTS assay to identify small molecule agonists of the estrogen receptor alpha (ER-alpha) signaling pathway (AID 743075; calls by dose curve;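 also: HEK293 GripTite cells with ER-alpha and UAS-driven beta-lactamase reporter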; also: potency is read from the fitted curve at half-maximal effect); conditions: HEK293 ER-alpha-UAS-bla, beta-lactamase FRET ratio, 18 h; series mostly up to 70.1 µM
[6] = target: Estrogen receptor (Homo sapiens) (UniProt P03372); assay: qHTS assay to identify small molecule agonists of the estrogen receptor alpha (ER-alpha) signaling pathway using the BG1 cell line (AID 743079); conditions: BG1Luc4E2 cells, ERE-luciferase agonist, 22 h; series mostly up to 70.3 µM; also: nearly all actives have a fitted effect of over 20% in size; also: potency is read from the fitted curve at half-maximal effect
[7] = qHTS assay to identify small molecule antagonists of the estrogen receptor alpha (ER-alpha) signaling pathway using the BG1 cell line (AID 743080; calls by dose curve;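 also: BG1 cells stimulated with 17beta-estradiol alongside compound; nearly all actives have a fitted effect of over 25% in size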; also: potency is read from the fitted curve at half-maximal effect); conditions: BG1Luc4E2 ERE-luciferase antagonist mode, luminescence; series mostly up to 70.3 µM
In short: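 BG1-Luc-4E2 cells (endogenous full-length ER-alpha, stable 4×ERE-luciferase) were starved 5 days in phenol-red-free medium with 10% charcoal-stripped FBS, plated 24 h, then given compound plus 17beta-estradiol for 21.5 h at 37 C; ONE-Glo luminescence read after 30 min.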

[8] = qHTS assay to identify small molecule antagonists of the estrogen receptor alpha (ER-alpha) signaling pathway using the BG1 cell line - cell viability counter screen (AID 743081); conditions: BG1Luc4E2 viability, CellTiter-Fluor, 22 h; series mostly up to 70.3 µM;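 also: compound given together with 17beta-estradiol as the ER stimulus; nearly all actives have a fitted effect of over 45% in size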; also: potency is read from the fitted curve at half-maximal effect
[9] = target: Aromatase (Homo sapiens) (UniProt P11511); assay: qHTS assay to identify aromatase inhibitors (AID 743083); conditions: MCF-7 aro ERE, testosterone-driven ERE luciferase, 24 h; series mostly up to 70.3 µM; also: nearly all actives have a fitted effect of over 55% in size; also: potency is read from the fitted curve at half-maximal effect
Sequence of Aromatase (Homo sapiens) (P11511 whole entry, looked up): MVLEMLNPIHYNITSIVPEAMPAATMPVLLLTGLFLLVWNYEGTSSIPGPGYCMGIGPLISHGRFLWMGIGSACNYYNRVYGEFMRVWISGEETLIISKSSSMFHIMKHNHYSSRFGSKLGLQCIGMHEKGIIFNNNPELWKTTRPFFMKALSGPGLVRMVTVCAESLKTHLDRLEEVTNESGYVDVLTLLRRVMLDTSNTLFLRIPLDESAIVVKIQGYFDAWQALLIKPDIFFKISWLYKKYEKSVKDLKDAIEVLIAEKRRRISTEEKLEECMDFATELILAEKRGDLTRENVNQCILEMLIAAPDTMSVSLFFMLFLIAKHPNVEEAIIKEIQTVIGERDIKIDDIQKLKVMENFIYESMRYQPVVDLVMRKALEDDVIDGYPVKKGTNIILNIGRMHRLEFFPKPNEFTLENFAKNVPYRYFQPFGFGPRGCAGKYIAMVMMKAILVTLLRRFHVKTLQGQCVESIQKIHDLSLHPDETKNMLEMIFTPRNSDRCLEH

[10] = qHTS assay to identify aromatase inhibitors - cell viability counter screen (AID 743084); conditions: MCF-7 aro ERE viability, CellTiter-Fluor, 24 h; series mostly up to 70.3 µM;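 also: cells stimulated with testosterone during compound exposure; nearly all actives have a fitted effect of over 55% in size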; also: potency is read from the fitted curve at half-maximal effect
[11] = target: Aryl hydrocarbon receptor (Homo sapiens) (UniProt P35869); assay: qHTS assay to identify small molecule that activate the aryl hydrocarbon receptor (AhR) signaling pathway (AID 743085); conditions: HepG2 AhR-luc (HG2L7.5c1), luciferase, 24 h; series mostly up to 70.3 µM; also: nearly all actives have a fitted effect of over 15% in size; also: potency is read from the fitted curve at half-maximal effect;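 as to activation: HG2L7.5c1 human HepG2 liver cells with stably integrated DRE-driven firefly reporter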
Sequence of Aryl hydrocarbon receptor (Homo sapiens) (P35869 whole entry, looked up): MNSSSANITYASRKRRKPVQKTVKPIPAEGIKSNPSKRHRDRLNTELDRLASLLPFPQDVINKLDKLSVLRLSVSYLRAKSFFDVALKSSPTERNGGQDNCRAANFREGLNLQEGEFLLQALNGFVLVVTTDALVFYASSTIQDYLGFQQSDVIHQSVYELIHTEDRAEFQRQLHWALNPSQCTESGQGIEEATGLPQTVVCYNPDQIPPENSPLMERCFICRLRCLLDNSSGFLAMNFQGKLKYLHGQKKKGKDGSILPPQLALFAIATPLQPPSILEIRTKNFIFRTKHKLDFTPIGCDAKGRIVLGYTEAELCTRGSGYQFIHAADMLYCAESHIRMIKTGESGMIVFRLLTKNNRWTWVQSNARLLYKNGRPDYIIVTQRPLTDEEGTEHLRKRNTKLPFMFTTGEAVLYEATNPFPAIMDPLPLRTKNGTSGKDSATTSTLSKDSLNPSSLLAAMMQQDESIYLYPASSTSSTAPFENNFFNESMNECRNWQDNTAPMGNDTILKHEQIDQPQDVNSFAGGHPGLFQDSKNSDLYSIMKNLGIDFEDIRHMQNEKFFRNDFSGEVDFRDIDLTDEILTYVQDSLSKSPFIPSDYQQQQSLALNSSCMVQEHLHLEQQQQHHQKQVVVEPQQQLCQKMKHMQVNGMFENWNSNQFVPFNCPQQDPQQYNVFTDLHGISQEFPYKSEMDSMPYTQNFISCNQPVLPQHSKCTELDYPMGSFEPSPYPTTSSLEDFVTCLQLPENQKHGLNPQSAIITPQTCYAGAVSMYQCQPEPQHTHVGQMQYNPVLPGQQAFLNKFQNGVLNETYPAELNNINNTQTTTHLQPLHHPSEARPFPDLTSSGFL
In short: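 AhR agonist activity is inferred from enhanced light output of a DRE-controlled firefly luciferase reporter in HepG2 cells, measured with ONE-Glo following 24 h treatment at 37C.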

[12] = qHTS assay to identify small molecule that activate the aryl hydrocarbon receptor (AhR) signaling pathway - cell viability counter screen (AID 743086); conditions: HepG2-AhR-luc viability, CellTiter-Fluor, 24 h; series mostly up to 70.3 µM; also: nearly all actives have a fitted effect of over 45% in size; also: potency is read from the fitted curve at half-maximal effect
In short: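 HepG2-AhR-luc (HG2L7.5c1) cells, 4000/well, were preincubated 5 h at 37C, exposed to compound in qHTS format for 24 hr at 37C, then given CellTiter-Fluor for 30 min; viability was read as fluorescence in the reporter wells.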

[13] = qHTS assay to identify small molecule antagonists of the peroxisome proliferator-activated receptor gamma (PPARg) signaling pathway - cell viability counter screen (AID 743194); conditions: PPARg-bla HEK293H viability, CellTiter-Glo luminescence, 17 h, co-treated with 50 nM rosiglitazone; series mostly up to 62.6 µM; also: nearly all actives have a fitted effect of over 55% in size; also: potency is read from the fitted curve at half-maximal effect
In short: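 PPARg-UAS-bla HEK293H cells were plated, rested 5 h at 37 C, then treated with compounds plus rosiglitazone (50 nM final) for 17 h at 37 C; viability was then read by CellTiter-Glo luminescence after 30 min at room temperature.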

[14] = qHTS assay for small molecule agonists of the antioxidant response element (ARE) signaling pathway - cell viability counter screen (AID 743203; calls by dose curve; also: nearly all actives have a fitted effect of over 55% in size; also: potency is read from the fitted curve at half-maximal effect); conditions: ARE-bla HepG2 viability, CellTiter-Glo luminescence, 16 h; series mostly up to 73.3 µM
In short: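 ATP content via CellTiter-Glo luminescence served as the viability measure. Cells: ARE-bla HepG2, 2,000 per well. Exposure: 16 hrs, 37C/5% CO2.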

[15] = qHTS assay for small molecule activators of the heat shock response signaling pathway - cell viability counter screen (AID 743209); conditions: HSE-bla HeLa viability, CellTiter-Glo luminescence, 5 h; series mostly up to 62.6 µM; also: nearly all actives have a fitted effect of over 50% in size
In short: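 Compounds dissolved in DMSO were added to overnight-plated HSE-bla HeLa cells and left 5 h at 37 C. Cell viability was quantified by luminescence using CellTiter-Glo.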

[16] = qHTS assay to identify small molecule antagonists of the estrogen receptor alpha (ER-alpha) signaling pathway - cell viability counter screen (AID 743074; calls by dose curve;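 also: HEK293 cells carrying ER-alpha-UAS-bla reporter stimulated with 17beta-estradiol; nearly all actives have a fitted effect of over 45% in size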); conditions: ERalpha-bla HEK293 viability, CellTiter-Glo luminescence, 18 h; series mostly up to 69.4 µM
[17] = target: Peroxisome proliferator-activated receptor gamma (Homo sapiens) (UniProt P37231); assay: qHTS assay to identify small molecule agonists of the peroxisome proliferator-activated receptor gamma (PPARg) signaling pathway (AID 743094; active = well fitted activation curve with a large enough effect in the signal ratio in the repeat runs, not every such curve was filed as active; inconclusive = weak or mixed curves, or effect the other way; inactive = no such curve, though single readings can be large or run the other way; the % refers to the signal ratio); conditions: HEK293H PPARg-UAS-bla, beta-lactamase FRET ratio, 17 h; series mostly up to 57 µM
Sequence of Peroxisome proliferator-activated receptor gamma (Homo sapiens) (P37231 whole entry, looked up): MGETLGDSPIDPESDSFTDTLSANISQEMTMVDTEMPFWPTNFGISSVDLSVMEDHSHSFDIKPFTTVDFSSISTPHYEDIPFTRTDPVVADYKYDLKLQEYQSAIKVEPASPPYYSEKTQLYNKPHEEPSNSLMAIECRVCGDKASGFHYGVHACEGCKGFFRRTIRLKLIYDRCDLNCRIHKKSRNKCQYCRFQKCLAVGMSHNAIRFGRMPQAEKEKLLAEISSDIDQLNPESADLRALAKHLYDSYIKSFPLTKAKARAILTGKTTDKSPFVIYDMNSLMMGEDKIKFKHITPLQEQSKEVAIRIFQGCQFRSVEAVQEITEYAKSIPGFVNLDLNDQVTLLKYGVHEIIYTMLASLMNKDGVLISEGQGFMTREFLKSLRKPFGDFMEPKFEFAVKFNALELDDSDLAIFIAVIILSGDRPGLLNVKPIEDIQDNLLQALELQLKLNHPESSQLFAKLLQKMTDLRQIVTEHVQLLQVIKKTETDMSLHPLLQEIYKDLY
In short: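 Agonism was assessed in a beta-lactamase reporter system, HEK293H cells with a stably integrated UAS-bla construct under PPARg control; the 17 h treatment at 37C preceded a 1 h room-temperature FRET substrate read.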

[18] = target: Peroxisome proliferator-activated receptor gamma (Homo sapiens) (UniProt P37231); assay: qHTS assay to identify small molecule antagonists of the peroxisome proliferator-activated receptor gamma (PPARg) signaling pathway (AID 743191; calls by dose curve; also: nearly all actives have a fitted effect of over 30% in size; also: potency is read from the fitted curve at half-maximal effect); conditions: HEK293H PPARg-UAS-bla, beta-lactamase ratio, antagonist, 17 h; series mostly up to 62.6 µM
In short: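 GeneBLAzer PPARg UAS-bla HEK293H cells carrying a UAS-driven beta-lactamase reporter were plated at 3000 cells/well, preincubated 5 h at 37C, then given compound for 17 h at 37C; LiveBLAzer B/G FRET substrate was read after 1 h at room temperature.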

[19] = qHTS assay for small molecule agonists of the antioxidant response element (ARE) signaling pathway (AID 743202; active = well fitted activation curve with a large enough effect in the signal ratio in the repeat runs, not every such curve was filed as active; inconclusive = weak or mixed curves, or effect the other way; inactive = no such curve, though single readings can be large or run the other way; the % refers to the signal ratio; also: potency is read from the fitted curve at half-maximal effect); conditions: HepG2 ARE-bla reporter, beta-lactamase FRET, 16 h; series mostly up to 73.3 µM
In short: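 Following a 16 h, 37 C exposure of reporter HepG2 cells (ARE-driven beta-lactamase, 2,000 cells/well) to compounds, FRET substrate was applied for 2 h at room temperature and fluorescence intensity recorded.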

[20] = qHTS assay for small molecule activators of the heat shock response signaling pathway (AID 743210; active = well fitted activation curve with a large enough effect in the signal ratio in the repeat runs, with a control signal flat, not every such curve was filed as active; inconclusive = weak or mixed curves; the % refers to the signal ratio); conditions: HeLa HSE-bla reporter, beta-lactamase ratio, 5 h; series mostly up to 62.6 µM
In short: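 Heat shock element–beta-lactamase HeLa reporter cells; qHTS with compounds for 5 h at 37 C; detection by FRET substrate fluorescence after 2.5 h at RT.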

Measured: Potency

ClC1=C(Cl)C(Cl)(Cl)C(Cl)=C1Cl
active: [2] 54.5 µM | [13] 2.2 µM and 3.09 µM | [14] 13.8 µM and 12.2 µM
inactive and 48.6 µM (active): [9]
not listed: [16] | [17] | [18] | [19] | [20]
inactive: all other assays above

CCCCC(CC)COC(C)=O (centres undefined)
not listed: [4] | [5] | [6] | [7] | [20]
inactive: all other assays above

C=CC(=O)OCCCCCCCC(C)C
inactive: all assays above

O=S(=O)(O)c1cc(S(=O)(=O)O)c2c(N=Nc3ccccc3)c(O)ccc2c1
active: [1] 27.4 µM and 68.6 µM | [8] 27.4 µM and 30.6 µM | [10] 24.4 µM and 27.3 µM | [12] 21.8 µM and 21.7 µM
not listed: [17] | [18]
inactive: all other assays above

CC1COc2ccccc2N1C(=O)C(Cl)Cl (centres undefined)
61 µM (active) and inactive: [9]
17.2 µM (active) and inactive: [11]
active: [1] 9.67 µM and 19.3 µM | [2] 8.62 µM and 15.3 µM | [5] 24.5 µM [inconclusive] | [7] 30.6 µM and 68.5 µM | [10] 27.3 µM | [18] 24.5 µM | [19] 19.3 µM and 27.3 µM
not listed: [17]
inactive: all other assays above

OCCOCCOCCOCCO
not listed: [17] | [18]
inactive: all other assays above

CS(=O)(=O)c1ccc([C@@H](O)[C@@H](CO)NC(=O)C(Cl)Cl)cc1
inactive: all assays above

O=S(=O)(Oc1ccc(Cl)cc1Cl)c1ccccc1
active: [5] 7.9 µM [activator] and 55 µM [activator] | [6] 19.7 µM and 30.6 µM
not listed: [7] | [20]
inactive: all other assays above

Cc1ccc(N)c(S(=O)(=O)O)c1
not listed: [4] | [5] | [6] | [7] | [20]
inactive: all other assays above

Nc1cc(-c2ccncc2)c[nH]c1=O
not listed: [19]
inactive: all other assays above

O=S(=O)(O)CCS
not listed: [20]
inactive: all other assays above

O=C(Cl)c1c(Cl)c(Cl)c(C(=O)Cl)c(Cl)c1Cl
not listed: [20]
inactive: all other assays above

OC[C@@H](O)[C@H](O)[C@H](O)[C@@H](O)CO
inactive: all assays above

CCCCCCC(C)(C)S
not listed: [4] | [5] | [6] | [7]
inactive: all other assays above

Cc1ccc(C)c(C)c1
not listed: [18] | [20]
inactive: all other assays above

CC1Cc2ccccc2N1NC(=O)c1ccc(Cl)c(S(N)(=O)=O)c1 (centres undefined)
not listed: [20]
inactive: all other assays above

NCCNCCNCCNCCN
not listed: [4] | [5] | [6] | [7] | [18] | [19] | [20]
inactive: all other assays above

c1ccc2[nH]cnc2c1
not listed: [4] | [5] | [6] | [7] | [20]
inactive: all other assays above

CCCCCCCCC
inactive: all assays above

C=C1C2CCC(C2)C1(C)C (centres undefined)
inactive: all assays above

CC1(C)CC(N=C=O)CC(C)(CN=C=O)C1 (centres undefined)
inactive: all assays above

c1ccc2ccccc2c1
not listed: [20]
inactive: all other assays above

Oc1ccc2ccccc2c1N=Nc1ccccc1
inactive and 54.5 µM (active): [1]
active: [6] 19.3 µM and 30.6 µM | [10] 30.6 µM and 24.3 µM | [11] 3.06 µM
inactive and 34.4 µM (active): [8]
not listed: [7] | [12] | [18] | [19]
inactive: all other assays above

O=C1CCCCC1
not listed: [16]
inactive: all other assays above

OC[C@@H](O)[C@@H](O)[C@H](O)[C@@H](O)CO
not listed: [20]
inactive: all other assays above

CCC(C)C=O (centres undefined)
inactive: all assays above
